Rab9 promoter act – activators of Rab9 promoter; Huh7 Rab9 promoter-luciferase reporter, luminescence, 24 h; Potency, µM (titrated, usually from 9.22 µM), for inactives: at the top dose activation, negative = inhibition, actives largely listed as activators; 320,000 tested, 2.8% active; AID 485297; also: % of control where 0% means no effect; nearly all actives have a fitted effect of over 60% in size
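Cells were plated at 1500 per well in reduced-serum medium with 10% FBS and left 2 h. Compound in DMSO was then added for 24 h at 37 °C. Reporter signal was read by luminescence after 10 min with luciferase detection reagent.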
NPC1 prom act – activators of NPC1 promoter. Huh7 NPC1 promoter luciferase reporter, 24 h. Potency, µM (series often up to 9.22 µM), for inactives: at the top dose activation, usual class: activators. 320,000 tested, 2.4% active. AID 485313; also: % of control where 0% means no effect; nearly all actives have a fitted effect of over 60% in size
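Luciferase expression driven by the NPC1 promoter was measured in stably transfected Huh7 cells after a 24 h compound incubation, using a luciferase reagent and a luminescence read.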
SMN2 splice up – enhancers of SMN2 splice variant expression | Potency, µM (doses to about 46.1 µM), for the others: at the top dose activity change, positive = activation, usual class: activators | 210,000 tested, 2.8% active | HEK293 SMN2-luciferase splicing reporter, luminescence, 30-36 h; also: % of control where 0% means no effect; nearly all actives have a fitted effect of over 55% in size
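HEK293 cells carry an SMN2 […]–luciferase reporter in which exon 7 inclusion puts luciferase in frame. Cells were plated 10-12 h before compound addition, then incubated 30-36 h at 37C. ONE-Glo luminescence was read; sodium butyrate at 4.5 mM final served as control.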
FLuc counter – counter-screen for miR-21 project: firefly luciferase inhibitors or activators | Potency, µM (series often up to 57.5 µM), for the others: top-dose activity change, negative = inhibition, most hits filed as inhibitors | 360,000 tested, 6.9% active | P08659 | purified FLuc, Km substrates, luminescence inhibition;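 also: plate controls were vehicle for no effect and reference inhibitor for full effect; nearly all actives have a fitted effect of over 55% in size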
Target sequence (P08659 whole entry, looked up): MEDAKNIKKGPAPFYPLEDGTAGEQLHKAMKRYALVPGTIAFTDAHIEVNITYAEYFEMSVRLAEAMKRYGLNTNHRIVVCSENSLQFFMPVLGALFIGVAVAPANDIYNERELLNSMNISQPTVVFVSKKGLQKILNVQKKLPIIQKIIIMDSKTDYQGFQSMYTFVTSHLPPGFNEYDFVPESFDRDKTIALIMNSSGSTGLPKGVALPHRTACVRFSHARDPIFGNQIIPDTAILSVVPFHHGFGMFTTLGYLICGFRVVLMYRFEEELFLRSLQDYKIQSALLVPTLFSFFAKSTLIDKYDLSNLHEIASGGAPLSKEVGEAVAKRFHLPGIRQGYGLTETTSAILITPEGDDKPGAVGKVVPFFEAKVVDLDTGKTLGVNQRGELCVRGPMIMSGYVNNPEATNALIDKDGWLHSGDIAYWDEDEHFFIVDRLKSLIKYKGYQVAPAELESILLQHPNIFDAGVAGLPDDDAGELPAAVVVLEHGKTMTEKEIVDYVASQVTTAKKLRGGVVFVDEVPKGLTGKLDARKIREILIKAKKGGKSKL
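Purified P. pyralis luciferase (10nM final) with 10uM D-luciferin and 10uM ATP (Km levels) in 50mM Tris acetate pH 7.5, 10mM Mg acetate, 0.01% Tween-20, 0.05% BSA; qHTS 6-point titration, ~60 µM downward; luminescence read.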
ELG1 DNA repair – blocks ELG1-dependent DNA repair in HEK293T cells; HEK293T ELG1-luciferase reporter, luminescence, 16 h; DNA damage induced by 5-fluorouridine; Potency, µM (top dose mostly 46.1 µM), for the others: at the top dose activity change, negative = inhibition, hits mostly inhibitors; 330,000 tested, 2.3% active; also: % is scaled to controls: 0 for no effect and ±100 for the full control effect; nearly all actives have a fitted effect of over 55% in size
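In this reporter screen, reduction of luminescence relative to DMSO vehicle indicated activity. Compounds and 5-fluorouridine were added together to 2,000 cells per well, incubated for 16 hr at 37 °C, then developed with ONE-Glo.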
ELG1 genotoxic – induces genotoxicity in HEK293T cells with luciferase-tagged ELG1; HEK293T ELG1-luciferase reporter, luminescence, 16 h; Potency, µM (doses to about 46 µM), inactives show at the top dose activity change, positive = activation, most hits filed as activators; 330,000 tested, 1.3% active; AID 504466; also: % of control where 0% means no effect; nearly all actives have a fitted effect of over 60% in size
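Reporter readout depends on ELG1 protein level, which increases with genetic stress. After 16 hr compound exposure at 37 °C, luciferase activity was quantified using ONE-Glo.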
* hit, by the source's call; ? = inconclusive; · = no result shown; [ ] = another dose, or the depositor's remark. Hits are enriched below; roughly 9.2% of the tested compounds scored in any of these assays. Calls follow the shape of the dose curve; as a rule, active = well fitted curve in the direction sought with a large enough effect; inconclusive = small, poorly fitted or top-dose-only effect, or another doubt; inactive = no such curve, though single readings can be large; an effect the other way counts as inactive or inconclusive. Potency is read from the fitted curve at half-maximal effect.

SMILES | Rab9 promoter act | NPC1 prom act | SMN2 splice up | FLuc counter | ELG1 DNA repair | ELG1 genotoxic
Cc1oc(C(=O)Nc2ccc(O)cc2)cc1COc1ccccc1 | -9% | 0% | ? | ? | 11% | ?
CCc1nc2ccc(C)cc2c(C(=O)Oc2cccc3cccnc23)c1C | 2% | 3% | -15% | 4% | ? | 0%
COc1ccc(NC(=O)CC2C(=O)N(c3ccccc3)C(=O)N2C2CCCCC2)cc1 (stereo not given) | · | · | -3% | -1% | · | ·
CCOc1cc(/C=C2\NC(=S)N(c3c(C)n(C)n(-c4ccccc4)c3=O)C2=O)ccc1O | -5% | -4% | 3% | -1% | -1% | 2%
CC(=O)N1CCCC1c1nc2ccccc2n1Cc1ccccc1 (stereo not given) | · | · | · | -2% | · | ·
Cc1nc(-c2cccc(NC(=O)c3ccc(Br)o3)c2)cs1 | -2% | 12% | · | ? | 11% | -11%
O=C(CSc1ccccn1)Nc1ccc2c(c1)oc1ccccc12 | 29% | 24% | 18µM* | 13µM* | ? | 15%
O=C(O)c1ccc(NC(=O)c2ccc(COc3ccccc3)o2)cc1 | 17% | 3% | · | 19µM* | 18% | 4%
COc1ccccc1C(=O)NC(CCSC)C(=O)NNC(=O)C(C)Oc1ccccc1F (stereo not given) | 3% | 0% | · | 3% | -2% | 3%
C(=N\n1cnnc1)/c1ccc2c(c1)OCCO2 | -2% | 1% | 13% | -17% | 12% | 4%
CC(C)c1ccc(/C=C/C(=O)O)cc1 | -6% | 0% | · | 19µM* | 21% | 1%
O=C(NC(=S)Nc1ccc(N2CCCCC2)c(Cl)c1)c1ccc2c(c1)OCCO2 | -30% | -24% | -54% | ? | -13% | -13%
CCOC(=O)c1ccc(N)cc1 | 1% | 1% | 13% | 3% | ? | ?
Cc1ccnc(NC(=O)c2ccc(S(=O)(=O)N3CCCCC3)cc2)c1 | 1% | 3% | · | -9% | -8% | -1%
COc1ccc(NC(=O)c2ccc(-c3ccccc3C(F)(F)F)o2)cc1 | 4% | 8% | -1% | 19µM* | ? | 9%
Cc1nn2c3c(cnc2c1-c1ccccc1)C(=O)CCC3 | ? | ? | -1% | 15µM* | ? | ?
O=C(NC(=S)NCC1CCCO1)c1ccc(Cl)cc1 (stereo not given) | 20% | 26% | ? | ? | ? | ?
CCOc1ccc(C(=O)Nc2cc(C)on2)cc1OCC | 1% | -1% | -3% | 3% | 0% | 12%
CN(C)c1ccc(-c2ccc3ncnc(NCc4ccccc4)c3c2)cc1 | · | · | -5% | · | · | ·
Cc1ccc(-c2nc(SCC(=O)Nc3cc(S(=O)(=O)N4CCCCC4)ccc3Cl)n[nH]2)cc1 | -7% | -5% | 5%[1.84 µM] | 15µM* | -14% | 0%
COc1cc2ncnc(NCc3ccco3)c2cc1OC | 3% | -4% | -1% | -4% | ? | 6%
CCOc1ncccc1C(=O)OCC(=O)N(CC(C)C)c1c(N)n(Cc2ccccc2)c(=O)[nH]c1=O | -1% | -3% | · | -1% | 2% | 0%
COc1cc(-c2cc(OC)c3c(C)oc(C)c3c(=O)c2)ccc1OC(=O)c1ccccc1C | · | · | · | -10% | · | ·
COc1cc(OC)c(N(C)C(=O)C2CCCN(c3ncnc4c3nc3n4CCCCC3)C2)cc1Cl (stereo not given) | · | · | · | -8% | · | ·
CCOc1ccccc1CNC(=O)CN1C(=O)CCc2cc(S(=O)(=O)N3CCCCC3)ccc21 | · | · | · | 1% | · | ·
SMILES | Rab9 promoter act | NPC1 prom act | SMN2 splice up | FLuc counter | ELG1 DNA repair | ELG1 genotoxic
Cc1ccc2[nH]c(C(=O)N/N=C/c3ccccc3C(=O)O)c(-c3ccccc3)c2c1 | -11% | -3% | · | ? | ? | -3%
C=CCn1c(NCc2ccccc2O)nc2ccccc21 | 7% | 23% | · | ? | ? | 6%
NC(=O)c1c(NC(=O)c2ccncc2)sc2c1CCCC2 | ? | ? | -80% | 11µM* | 11% | 5%
CCCCN1CCc2c([nH]c3ccc(C)cc23)C1=O | 3.5µM* | 2.8µM* | ? | 2.4µM* | ? | 26%
N#CCC(=O)N/N=C/c1ccc(OC2CSC2)cc1 | 8% | 1% | 5% | -12% | 15% | 4%
COc1ccc(C(=O)Nc2cccc(C(=O)N3CCCCC3)c2)cc1 | 11% | 14% | · | 15µM* | 7% | 2%
CC(C)[C@@H](CO)NC(=O)c1ccc2c3n(nc2c1)-c1ccc(Cl)cc1CO3 | 1.1µM* | 1.4µM* | · | 8.5µM* | ? | ?
O=C(Nc1ccc(Nc2ccccc2)cc1)c1ccccc1F | ? | ? | · | 12µM* | ? | ?
CCN1C(=O)C2(c3ccccc31)c1c(oc3ccc(F)cc3c1=O)C(=O)N2CCCOC (stereo not given) | · | · | -2% | -1% | · | ·
Cc1nc2ccccc2c2oc(C(=O)NCC3COc4ccccc4O3)cc12 (stereo not given) | -15% | -4% | -51% | -6% | 15µM* | -11%
c1ccc(-c2nc(-c3nccc4ccccc34)oc2-c2ccccc2)cc1 | 3.2µM* | ? | · | 6µM* | ? | ?
O=C(O)c1cccc(CSc2ncn[nH]2)c1 | ? | 12% | · | 19µM* | 9% | -1%
COc1ccc(-c2cc(C(F)F)nn2-c2ccc(S(N)(=O)=O)cc2)cc1F | · | · | 2% | · | · | ·
C=CCSC[C@@H]1Nc2cc(Cl)c(S(N)(=O)=O)cc2S(=O)(=O)N1 | · | · | 5%[20.6 µM] | · | · | ·
CC(=O)NCCN=Cc1sc2ccccc2c1O | -1% | 3% | -3% | ? | ? | 3%
C=C(C)Cn1c(SCC(=O)c2ccccc2)nc2sc3c(c2c1=O)CCCC3 | · | · | 5.6µM* | -1% | · | ·
ClC1(Cl)CC1CSc1nc2ccccc2[nH]1 (stereo not given) | ? | ? | ? | 17µM* | ? | 17%
COc1ccccc1C(=O)NCCNc1nc2cc(C)cc(C)c2cc1C#N | 2% | -8% | · | -14% | 9.2µM* | -11%
COc1cc(/C=C(\C#N)C(=O)Nc2cccc3ncccc23)ccc1O | 0% | -4% | 3% | 0% | -2% | 0%
CCCN1C(=O)S/C(=C\c2ccc(N3CCOCC3)cc2C)C1=O | 2.2µM* | 2µM* | 4% | 5.4µM* | ? | ?
COc1cccc(C(=O)Nc2nc(-c3ccc4c(c3)OCO4)cs2)c1 | -4% | 4% | -18% | 17µM* | 13% | 15%
COc1ccc2nc(NC(=O)c3ccc4ncsc4c3)sc2c1 | 1.8µM* | 2.8µM* | ? | 1.1µM* | ? | 5.8µM*

High-throughput results (PubChem)
